Mcl-1 Bim block: inhibitors of Bim peptide binding to Mcl-1, primary screen, biochemical, bead-based flow cytometry, multiplex | 190,000 compounds, 0.1% hits | Bim peptide-Mcl-1 binding | inhibition, % at 10 µM | Induced myeloid leukemia cell differentiation protein Mcl-1 (Homo sapiens), Q07820 | AID 1009, 2008; in the data active = inhibition above about 40%;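 also: 0% = no compound tracer wells and 100% = peptide blocker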
14-3-3 Bad PPI: inhibitors of 14-3-3 zeta/Bad binding, primary screen, biochemical, TR-FRET, bovine 14-3-3 zeta; AID 781, 2007; 220,000 compounds, 0.71% hits; inhibition, % at 21.7 µM; TR-FRET 14-3-3zeta/Dy647-pBad peptide displacement, 1 h;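 active = inhibition above about 70%, limit read from the data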;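 also: 0% = full 14-3-3 plus peptide FRET controls and 100% = background without 14-3-3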
m-calpain inh: inhibitors of pig calpain II, primary screen, biochemical, fluorogenic peptide substrate, 1536-well. purified calpain II, 30 min. inhibition, % at 16 µM. 220,000 compounds, 0.37% hits. AID 1236, 2008;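 active = inhibition above about 50%, limit read from the data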
NCF1 inh: p47phox/p22phox peptide binding inhibitors, primary screen, biochemical, uHTS, NADPH oxidase regulatory subunit; fluorescence polarization, 2 h; AID 1274, 2008; Neutrophil cytosol factor 1 (Homo sapiens), P14598; 220,000 compounds, 0.53% hits; inhibition, % at 24.7 µM;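 active = inhibition above about 30%, limit read from the data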;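 also: 0% = p47phox with labelled peptide and 100% = labelled peptide alone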
Target sequence (P14598 whole entry, looked up): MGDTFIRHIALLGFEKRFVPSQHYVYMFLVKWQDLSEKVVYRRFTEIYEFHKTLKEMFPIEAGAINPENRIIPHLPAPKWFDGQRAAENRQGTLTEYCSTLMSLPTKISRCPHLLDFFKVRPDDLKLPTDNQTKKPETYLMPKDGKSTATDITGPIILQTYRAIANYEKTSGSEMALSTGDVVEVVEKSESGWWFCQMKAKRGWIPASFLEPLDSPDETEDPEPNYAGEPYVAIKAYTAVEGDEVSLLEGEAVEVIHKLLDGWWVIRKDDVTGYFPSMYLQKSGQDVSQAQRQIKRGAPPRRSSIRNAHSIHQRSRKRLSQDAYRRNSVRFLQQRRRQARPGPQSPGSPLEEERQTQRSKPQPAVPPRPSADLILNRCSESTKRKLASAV
Mcl1-Bid inh: Mcl-1/Bid binding inhibitors, primary screen, biochemical, TR-FRET, 1536-well; Induced myeloid leukemia cell differentiation protein Mcl-1 (Homo sapiens), Q07820; TR-FRET Mcl-1/Bid-Dy647 peptide binding; inhibition, % at 21.7 µM; 220,000 compounds, 0.97% hits; AID 1021, 2008;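 active = compounds that cut the binding signal by more than half at the single screening dose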;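 also: His-tagged Mcl-1 with europium anti-His antibody binding Bid BH3 peptide; 0% = Mcl-1 plus peptide wells and 100% = peptide-only wells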
Mcl1 Noxa PPI: Mcl-1/Noxa binding inhibitors, primary screen, biochemical, TR-FRET, 1536-well; TR-FRET Mcl-1/Noxa peptide binding, 2 h; inhibition, % at 21.7 µM; 220,000 compounds, 1.5% hits;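 active = compounds that cut the protein-peptide binding signal by more than 50% relative to plate controls in a single-dose test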;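 also: His-tagged Mcl-1 with rhodamine Noxa BH3 peptide and terbium anti-His antibody; 0% = Mcl-1 plus Noxa peptide wells and 100% = peptide-only wells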
Numbers without * were called inactive; . = no result shown; [ ] = remark or other dose. An excerpt weighted towards active compounds, which were near 3.4% of everything screened.

SMILES | Mcl-1 Bim block | 14-3-3 Bad PPI | m-calpain inh | NCF1 inh | Mcl1-Bid inh | Mcl1 Noxa PPI
COC(=O)CSc1nc(C2CC2)cc(C(F)(F)F)c1C#N | -3 | 14 | -39 | -6 | -6 | -3
Cn1c(=O)oc2cc(S(=O)(=O)N3CCCC(C(=O)NCc4ccc5c(c4)OCO5)C3)ccc21 (stereo unspecified) | 0 | -7 | -32 | -118 | 53* | 21
CC(C)C(c1nnnn1CCc1ccccc1)N1CCSCC1 (stereo unspecified) | -4 | -12 | 2 | -4 | -16 | -7
COCCn1nnnc1C(C(C)C)N1CCC(Cc2ccccc2)CC1 (stereo unspecified) | 3 | 84* | 0 | -41 | 6 | 19
COc1ccccc1NC(=O)CSCc1nc2ccccc2[nH]1 | -4 | 4 | 0 | -1 | 52* | 13
COc1ccc(NC(=O)/C(Cl)=C(/Cl)S(=O)Cc2ccc(Cl)cc2)cn1 (stereo unspecified) | -9 | -4 | -14 | -15 | 36 | 53*
COc1ccc(C(c2oc(CO)cc(=O)c2O)c2oc(CO)cc(=O)c2O)cc1 | 1 | -13 | -34 | -6 | -40 | -6
O=C1c2ccccc2C(=O)C1Cc1cccc2ccccc12 | 0 | 14 | 30 | 3 | 89* | 42
COc1cc(OC)c(S(=O)(=O)NC(C)C)cc1C(=O)O | . | -3 | 16 | 2 | 5 | 19
CCCCn1nc2cc(C(=O)NCc3cc(C(F)(F)F)cc(C(F)(F)F)c3)ccc2c1OC | -1 | . | -349 | -11 | -11 | 15
O=C(Nc1ccc(F)cc1)N1CCCN(c2ccc(C(F)(F)F)cn2)CC1 | . | 27 | 6 | -10 | 83* | 31
COC(=O)c1cc(NC(=O)Cc2cc(OC)c(OC)c(OC)c2)cc(C(=O)OC)c1 | 0 | -5 | -13 | -3 | -14 | -15
COP(=O)(CC(=O)c1ccccc1)CC(=O)c1ccccc1 | -4 | -6 | -12 | -11 | -14 | -10
C=CCSC1=N/C(=C\C=C\c2ccco2)C(=O)S1 | -6 | 10 | -21 | -3 | 32 | 76*
CCOc1ccccc1OCCOCCN1CCN(Cc2ccccc2)CC1 | 4 | 84* | -14 | 40* | 31 | 17
COc1cc(SC)ccc1C(=O)N1CCN(c2ccc(O)cc2)CC1 | -1 | -6 | -17 | 0 | -29 | 24
C/C(=N\NC(=O)Cn1cc([N+](=O)[O-])cn1)c1ccco1 | . | 1 | -21 | -12 | -13 | -13
CC(C)c1nnc(NC(=O)Cc2cccs2)s1 | -1 | 9 | 0 | -2 | 28 | 7
CN1CCN(C(CC(=O)Nc2cccc(O)c2)C(=O)O)CC1 (stereo unspecified) | -2 | -20 | -32 | 9 | -40 | -5
CCn1nc(C(=O)Nc2ccc(S(=O)(=O)Nc3ncccn3)cc2)c2ccccc2c1=O | 0 | -5 | -12 | -4 | -6 | 12
O=C(Cc1ccccn1)Nc1ccccc1 | -2 | 73*[fluorescence artefact?] | 20 | -8 | 16 | 24
O=S(=O)(NCc1ccccc1)c1cccc(S(=O)(=O)N2CCOCC2)c1 | 0 | 7 | 19 | 8 | 81* | -3
COc1ccc(-c2ccc(/C=N/NC(=O)c3cccnc3)o2)c([N+](=O)[O-])c1 | 1 | 79*[fluorescence artefact?] | 21 | -19 | 38 | 74*
Cc1cc(=O)[nH]c(SCC(=O)N2CCN(S(=O)(=O)c3ccccc3)C2)n1 | 1 | -2 | -16 | -1 | -8 | 1
CCNC(=O)c1cc(S(=O)(=O)N(C)C)c(Cl)cc1Cl | 2 | 88* | -25 | -4 | 72* | 28
CN(C)c1ccc(NC(=O)c2cccc(N3C(=O)CCC3=O)c2)cc1 | 0 | -23 | -1 | -3 | -55 | 64*
CCN(CC)P(=O)(Nc1ccc(C)cc1Br)c1ccc(N(C)C)cc1NC(=O)c1ccco1 (stereo unspecified) | 1 | -18 | -54 | -34 | -25 | 12
O=C(Nc1cccnc1)C1CCN(S(=O)(=O)c2cccc3nonc23)CC1 | 4 | -2 | 4 | -14 | -28 | -1
O=c1cc(CO)oc(C(Nc2ccccn2)c2ccccc2Cl)c1O (stereo unspecified) | 0 | 5 | -1 | -10 | 7 | 45
O=C(Nc1ccn(-c2ccccc2)n1)c1ccc(S(=O)(=O)N2CCCCCC2)cc1 | -5 | 12 | -10 | 2 | -10 | -16

Screening data (PubChem)
